Measured values reported in paper PMC5540273 (PLoS ONE, 2017).
Where two headings read alike, the source gives them in different places.

What was measured:
[1] = system: T1, MEK5; settings: concentration: 1 μM,replicates: in singlicate; n = 1
T1 construct: gene MAP2K5

[2] = system: T2, MEK6; settings: concentration: 1 μM,replicates: in singlicate; n = 1
T2 construct: gene MAP2K6

[3] = system: MELK; settings: concentration: 1 μM,replicates: in singlicate; n = 1
[4] = system: MERTK; settings: concentration: 1 μM,replicates: in singlicate; n = 1
[5] = system: MET; settings: n = 1
[6] = system: T3, MINK; settings: concentration: 1 μM,replicates: in singlicate; n = 1
T3 construct: gene MINK1

[7] = system: MKK7; settings: concentration: 1 μM,replicates: in singlicate; n = 1
[8] = system: MKNK1; settings: concentration: 1 μM,replicates: in singlicate; n = 1
[9] = system: MKNK2; settings: concentration: 1 μM,replicates: in singlicate; n = 1
[10] = system: T4, MLCK; settings: concentration: 1 μM,replicates: in singlicate; n = 1
T4 construct: gene MYLK3

[11] = concentration: 1 μM,replicates: in singlicate
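Further: KINOMEscan kinase panel screen.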

SMILES | %Inh [1] | %Inh [2] | %Inh [3] | %Inh [4] | %Inh [5, 11] | %Inh [6] | %Inh [7] | %Inh [8] | %Inh [9] | %Inh [10] | %Inh ([5]; 1 µM)
Cn1ccc2ncnc(Oc3ccc(NC(=O)Nc4cncc(C(F)(F)F)c4)c(Cl)c3)c21 | 22% | 0% | 0% | 81% | 12% | 0% | 0% | 0% | 0% | 0% | –
CC(C)c1nc(-c2cccc(NS(=O)(=O)c3ccccc3)c2)c(-c2ccnc(Nc3ccc4c(c3)CN(C)CC4)n2)s1 [GSK1649598] | 99.1% | 26% | 65% | 42% | 23% | 95.1% | 1% | 0% | 81% | 0% | –
CC(=O)Nc1ccc(-c2cc3ncnc(SCC(=O)O)c3s2)cc1 | 17% | 20% | 0% | 0% | 0% | 25% | 0% | 0% | 0% | 40% | –
CC(C(=O)NC1CCN(c2ccnc(Nc3ccc(F)cc3)n2)C1)c1ccc(Cl)cc1 (centres unmarked) [GSK1379713] | 7% | 0% | 0% | 0% | 0% | 0% | 0% | 5% | 0% | 0% | –
O=C(NOCC1CC1)c1cc(Br)c(F)c(F)c1Nc1ccc(I)cc1Cl | 20% | 0% | 0% | 0% | 0% | 9% | 0% | 10% | 5% | 0% | –
CS(=O)(=O)Nc1ccc(-c2ccnc3[nH]ccc23)cc1 [GSK993273] | 67% | 16% | 51% | 56% | 2% | 23% | 0% | 72% | 95.9% | 15% | –
CS(=O)c1ccc(-c2coc3ccc(-c4n[nH]c(=O)o4)cc23)cc1 (centres unmarked) | 17% | 0% | 0% | 0% | 22% | 7% | 1% | 9% | 11% | 32% | –
CC(=O)c1c(-c2ccncc2)[nH]c(-c2ccncc2)c1C [GW493036] | 2% | 0% | 0% | 0% | 11% | 29% | 0% | 14% | 46% | 0% | –
O=C(Nc1cccc(Oc2ccc3nccn3n2)c1)Nc1cccc(C(F)(F)F)c1 | 97% | 0% | 10% | 24% | 0% | 27% | 0% | 8% | 0% | 0% | –
C[C@@H](Oc1cc(-n2cnc3ccc(-c4ccncc4)cc32)sc1C(N)=O)c1ccccc1Cl [GSK483724] | 78% | 0% | 0% | 35% | 9% | 23% | 56% | 0% | 7% | 32% | –
C[C@@H]1CNc2c(sc3ccc4nc(-c5ccncc5)ccc4c23)C(=O)N1 | 33% | 0% | 0% | 100% | 50% | 28% | 0% | 0% | 21% | 54% | –
Cc1ccc(C(=O)Nc2ccc(Oc3ccc4nc(NC(=O)C5CC5)cn4c3)c(F)c2)c(=O)n1-c1ccccc1 | 98.9% | 0% | 37% | 99.2% | – | 0% | 0% | 88% | 94.2% | 0% | –
NC(=O)c1ccc(-c2cc3ncnc(SCC(=O)O)c3s2)cc1 | 38% | 0% | 0% | 0% | 0% | 39% | 0% | 6% | 28% | 12% | –
Cn1ccc2ncnc(Oc3ccc(NC(=O)Nc4cccc(C(F)(F)F)c4)c(F)c3)c21 | 35% | 0% | 10% | 98% | 50% | 0% | 0% | 18% | 89% | 0% | –
CCNCC(Cc1ccccc1)NC(=O)c1cc(Br)c(-c2ccnc3[nH]ccc23)s1.Cl.Cl (centres unmarked) [GSK1383280] | 55% | 21% | 97.5% | 34% | 6% | 64% | 35% | 0% | 94.3% | 17% | –
CCCC(=O)Nc1n[nH]c2ncccc12 [SB-601436] | 0% | 0% | 0% | 5% | 0% | 0% | 0% | 0% | 11% | 0% | –
FC(F)(F)c1cc(Br)cc(Nc2nccc(-c3cnn4ncccc34)n2)c1 [GW810578] | 35% | 12% | 7% | 14% | 0% | 3% | 0% | 19% | 0% | 32% | –

SMILES | %Inh [1] | %Inh [2] | %Inh [3] | %Inh [4] | %Inh [5, 11] | %Inh [6] | %Inh [7] | %Inh [8] | %Inh [9] | %Inh [10] | %Inh ([5]; 1 µM)
Cn1cc(-c2cccc3c(N)c(C(N)=O)nnc23)cn1 | 41% | 0% | 16% | 0% | 3% | 29% | 13% | 5% | 29% | 0% | –
Cl.Cl.NC[C@H](CC1CCCCC1)NC(=O)c1ccc(-c2ccnc3[nH]ccc23)s1 [GSK1581428] | 52% | 27% | 96.4% | 68% | 16% | 67% | 0% | 66% | 97.6% | 74% | –
COc1cccc(C2=C(Nc3cccc(Cl)c3)C(=O)NC2=O)c1 [SB-341556] | 38% | 0% | 0% | 0% | 0% | 0% | 10% | 0% | 27% | 0% | –
O=C(Nc1ccc(Oc2ccc3nc(NC(=O)C4CC4)cn3n2)c(F)c1)c1cccn(-c2ccccc2)c1=O | 97% | 0% | 18% | 96% | – | 0% | 0% | 20% | 92.5% | 0% | –
Cn1ccc2ncnc(Oc3ccc(NC(=O)Nc4cc(C(C)(C)C)on4)c(Cl)c3)c21 | 71% | 7% | 20% | 94.8% | 48% | 91.6% | 0% | 3% | 90% | 7% | –
CCn1c(-c2nonc2N)nc2cncc(Br)c21 [SB-738004] | 74% | 10% | 35% | 0% | 0% | 29% | 22% | 10% | 81% | 28% | –
COc1cccc(OC)c1C(=O)Nc1cccc(-c2nn3ccccc3c2-c2ccnc(Nc3cccc(F)c3)n2)c1 [GSK361065] | 93.2% | 3% | 0% | 50% | 34% | 0% | 0% | 0% | 0% | 2% | –
CNC(=O)c1ccccc1Nc1nc(Nc2cccc(CS(C)(=O)=O)c2)ncc1C.O=CO [GSK1520489] | 99.9% | 39% | 94.6% | 100% | 97.3% | 58% | 0% | 0% | 50% | 41% | –
O=C1NCCc2[nH]c(-c3ccncc3)cc21 | 35% | 25% | 21% | 0% | – | 55% | 0% | 13% | 23% | 58% | 33%
CN1CCN(CCCNc2nccc(-c3c(-c4ccc(F)cc4)nn4cc(C(N)=O)ccc34)n2)CC1 [GW622475] | 42% | 0% | 91.9% | 49% | 32% | 71% | 0% | 10% | 0% | 0% | –
Cl.Nc1n[nH]c2cc(-c3ccccn3)ccc12 [GSK2189892] | 45% | 0% | 2% | 0% | 0% | 0% | 0% | 0% | 32% | 0% | –
O=c1[nH]cc(-c2ccc(O)cc2)c2sc(-c3ccncc3)cc12 [GSK1033723] | 37% | 0% | 0% | 0% | 0% | 0% | 0% | 12% | 26% | 40% | –
COc1cc2nccc(Nc3ccc(Oc4ccccc4)cc3)c2cc1OC.Cl [GI261656] | 99.9% | 0% | 3% | 12% | 0% | 0% | 0% | 0% | 27% | 0% | –
N#Cc1cccc(C(=O)NC2CCN(c3ccnc(Nc4ccc(F)cc4)n3)C2)c1 (centres unmarked) [GSK1379708] | 12% | 0% | 0% | 49% | 18% | 0% | 0% | 0% | 0% | 0% | –
C[C@@H]1CNc2c(sc3ccc4nc(-c5ccc(O)cc5)ccc4c23)C(=O)N1 | 67% | 13% | 0% | 62% | 92.7% | 61% | 0% | 27% | 34% | 52% | –
COC(=O)c1cccc(NC(=O)NC2CCN(c3ccnc(NCc4ccc(F)cc4)n3)CC2)c1 [GSK1379860] | 8% | 0% | 0% | 0% | 0% | 0% | 45% | 0% | 9% | 0% | –
COC(=O)Nc1nc2cc(Oc3ccc(NC(=O)Nc4cc(C(F)(F)F)ccc4Cl)cc3)ccc2[nH]1.Cl [GW697465] | 78% | 0% | 0% | 96.3% | 84% | 0% | 0% | 51% | 92.8% | 0% | –
